Source: the supplement of paper PMC10811239

Tested on: LEGO organoid PTN (PTEN-/-; TP53-/-; NF1-/-)
Assay: bioluminescence (viable cell) signal fold change after vs before treatment, normalised to DMSO (ratio); higher = more tumour cell growth / less inhibition
Details: 10 µM; treatment time 6 days
Description: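 Luc2-labelled iPSC-derived glioblastoma-like organoids (LEGOs, genotypes PT = PTEN-/-;TP53-/-, PTCC = plus CDKN2A/B-/-, PTN = plus NF1-/-) were treated with 10 uM drug for 6 days (applied every other day) at 37 C. Bioluminescence imaging was done before treatment and 2 days after the last dose. BLI signals were normalised to the DMSO control on the same day and then to the pre-treatment signal (N=3).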

| SMILES | bioluminescence |
| --- | --- |
| CN(C)C(=O)Oc1ccc[n+](C)c1.[Br-] [Mestinon] | 0.642 |
| CCN(C)C(=O)Oc1cccc([C@H](C)N(C)C)c1 [Rivastigmine] | 1.18 |
| COc1ccc(C(CN(C)C)C2(O)CCCCC2)cc1.Cl (configuration not stated) [Venlafaxine hydrochloride] | 1.33 |
| NCC1(CC(=O)O)CCCCC1 [Gabapentin] | 0.585 |
| CCOC(=O)c1cncn1[C@H](C)c1ccccc1 [Etomidate] | 2.17 |
| CN[C@@H]1C[C@H]2O[C@@](C)([C@@H]1OC)n1c3ccccc3c3c4c(c5c6ccccc6n2c5c31)C(=O)NC4 [Staurosporine] | 0 |
| CCC1(c2ccc(N)cc2)CCC(=O)NC1=O (configuration not stated) [Aminoglutethimide] | 1.07 |
| CCN(C)C(=O)Oc1cccc([C@H](C)N(C)C)c1.O=C(O)[C@H](O)[C@@H](O)C(=O)O [Rivastigmine tartrate] | 1.33 |
| O=C(O)CCCc1ccc(N(CCCl)CCCl)cc1 [Chloroambucil] | 1.36 |
| CC(C)c1cccc(C(C)C)c1O [Propofol] | 1.2 |
| CC(C)C[C@H]1C(=O)N2CCC[C@H]2[C@]2(O)O[C@](NC(=O)[C@@H]3C[C@@H]4c5cccc6[nH]cc(c56)C[C@H]4N(C)C3)(C(C)C)C(=O)N12.CC(C)[C@@]1(NC(=O)[C@@H]2C[C@@H]3c4cccc5[nH]cc(c45)C[C@H]3N(C)C2)O[C@@]2(O)[C@@H]3CCCN3C(=O)[C@H](Cc3ccccc3)N2C1=O.CC(C)[C@H]1C(=O)N2CCC[C@H]2[C@]2(O)O[C@](NC(=O)[C@@H]3C[C@@H]4c5cccc6[nH]cc(c56)C[C@H]4N(C)C3)(C(C)C)C(=O)N12.CCC(C)[C@H]1C(=O)N2CCC[C@H]2[C@]2(O)O[C@](NC(=O)[C@@H]3C[C@@H]4c5cccc6[nH]cc(c56)C[C@H]4N(C)C3)(C(C)C)C(=O)N12.CS(=O)(=O)O [Dihydroergotoxine mesylate] | 1.88 |
| NCC(CC(=O)O)c1ccc(Cl)cc1 (configuration not stated) [Baclofen] | 1.95 |
| Cc1n[nH]cc1-c1cc2[nH]c([C@@H]3CC4CCN3CC4)nc(=O)c2s1 [Simurosertib] | 1.05 |
| CC[C@@H](C(N)=O)N1CCCC1=O [Levetiracetam] | 0.81 |
| Cc1cccc([C@H](C)c2cnc[nH]2)c1C.Cl [Dexmedetomidine HCl] | 0.581 |
| Cl.Cn1c(CCCC(=O)O)nc2cc(N(CCCl)CCCl)ccc21 [Bendamustine hydrochloride] | 1.14 |
| COc1cc2c(cc1OC)[C@@H]1CC(=O)[C@@H](CC(C)C)CN1CC2.COc1cc2c(cc1OC)[C@H]1CC(=O)[C@H](CC(C)C)CN1CC2 [Tetrabenazine] | 0.557 |
